Bioassay records: PubChem BioAssay, National Center for Advancing Translational Sciences (NCATS)
Pf growth 96h: P. falciparum growth inhibition at 96 hour, primary screen for plastid delayed-death inhibitors; AID 504834; 320,000 compounds, 6.9% hits; P. falciparum luciferase reporter growth, 96 h; Potency, µM (titrated, usually from 28.7 µM), without a hit: top-dose activity change, negative = inhibition, usual class: inhibitors; further: potency means the concentration at half of the fitted maximal effect
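Delayed-death screen, second-generation endpoint: infected erythrocytes, 2% hematocrit, 0.05% parasitemia final; 96 hours at 37 C, 5% CO2; luciferase detection reagent; luminescence decrease equals reduced growth.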
HCV inhibitor: inhibitors of hepatitis C virus infection. Huh7.5.1 HCVcc-Cre infection, luciferase reporter, 44 h. Potency, µM (series often up to 41.8 µM), for the others: top-dose activity change, negative = inhibition, most hits filed as inhibitors. 340,000 compounds, 3.4% hits; further: potency means the concentration at half of the fitted maximal effect
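After 44 h co-culture of compound, cells and HCVcc-Cre (~0.5 moi), substrate is added for 15 min at room temperature and luciferase measured over 15 sec. Cells were seeded at 1,000/well and pre-cultured 4 h.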
Lassa entry inh: Lassa virus entry inhibition | Lassa virus pseudotype entry inhibition, cell reporter | Potency, µM (doses to about 37.9 µM), for the others: top-dose activity change, negative = inhibition, actives largely listed as inhibitors | 300,000 compounds, 1.2% hits; calls by dose curve; tested in HEK293 cells; further: potency means the concentration at half of the fitted maximal effect; nearly all actives have a fitted effect of over 50% in size
HCMV inh: blocks human cytomegalovirus replication. HFF cells, HCMV-luciferase reporter, 72 h; hits give low values. activity change, negative = inhibition, % at 57.5 µM. 410,000 compounds, 4.5% hits. AID 1259415; in the data active means activity change below about -60%; inconclusive means no clear call, values can overlap the other calls; inactive means above about -39%
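Steps: HFFs plated, 16 h 37C; compounds added; HCMV-luciferase added to MOI 1 PFU/cell; 72 h 37C; OneGlo reagent, 5 min room temperature; luminescence read, normalized to controls.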
Pf growth 48h: inhibits P. falciparum growth in the first generation, 48 h. P. falciparum luciferase growth in erythrocytes, 48 h. Potency, µM (top dose mostly 28.7 µM), inactives show top-dose activity change, negative = inhibition, usual class: inhibitors. 310,000 compounds, 5.9% hits. AID 504832; further: potency means the concentration at half of the fitted maximal effect
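Firefly luciferase activity from engineered P. falciparum reports growth; inhibitors lower the luminescent signal. Cultures contained 2% hematocrit erythrocytes at 0.1% final parasitemia.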
Marburg entry inh: blocks Marburg virus binding to or entry into cells | Marburg virus pseudotyped entry inhibition, cell reporter | Potency, µM (highest dose often 37.8 µM), for inactives: at the top dose activity change, negative = inhibition, hits mostly inhibitors | 300,000 compounds, 1.8% hits | AID 540276; calls by dose curve; tested in HEK293 cells; further: potency means the concentration at half of the fitted maximal effect
An asterisk follows results filed as active; ? = inconclusive; · = no result given; + = active, no number; ! = a repeat was not active; [ ] = another dose, or the depositor's remark. This is a sample that favours compounds with a hit; in the whole collection about 14% have one here. Unless noted, the call rests on the fitted dose curve; in most records, active means well fitted inhibition curve with a large enough effect; inconclusive means small, poorly fitted or top-dose-only effect, or another doubt; inactive means no such curve, though single readings can be large or run the other way. On the % scale 0 is the no-effect control and ±100 the full control effect.

SMILES	Pf growth 96h	HCV inhibitor	Lassa entry inh	HCMV inh	Pf growth 48h	Marburg entry inh
CCNC(=O)O/N=C(\C)c1sc(-c2ccccc2)nc1C	?	11µM*	-15%	63	17%	?
Cc1ccc2nc(-c3ccncc3)c(NC3CCCC3)n2c1	?	?	·	-65*	-24%	·
O=c1ccc(-c2ccc(S(=O)(=O)NCC3CCN(Cc4cccc(F)c4)CC3)s2)n[nH]1	?	-16%	·	0	5.2µM*	·
CC1(C)CC(=O)c2cc(-c3nc(-c4ccc(F)cc4)cs3)c(=O)[nH]c2C1	·	·	-8%[46.1 µM]	-5	·	-22%[46.1 µM]
O=C(NCCN1CCOCC1)c1ccccc1N1C(=O)[C@@H]2Cc3c([nH]c4ccccc34)C(c3ccccc3)N2C1=O (stereo partly drawn)	?	-9%	·	45	?	·
CCN(CC)S(=O)(=O)c1cccc(C(=O)N[C@H](C(=O)NCc2ccc(Cl)cc2)C(C)C)c1	·	?	13µM*	-17	?	10µM*
CCc1nc(N)nc(N)c1-c1ccc(Cl)c(N=[N+]=[N-])c1	·	?	?	-79*	·	?
Cc1ccc(NC(=O)c2cc(C)nn2-c2ccccc2)cc1	13µM*	-6%	8%[46.1 µM]	-33	·	?
CN(CCC#N)C(=O)COC(=O)c1c2c(nc3ccccc13)/C(=C\c1ccco1)CC2	·	13µM*	?	?	·	?
Cc1ccc(C(=O)Nc2nnc(S(=O)(=O)N(C)Cc3ccc(F)cc3)s2)cc1	·	·	4%[46.1 µM]	+	·	·
Cc1ccc(CNC(=O)c2cc(-c3ccccc3C)nn2CC2CC(c3cccnc3)=NO2)cc1 (stereo not drawn)	·	?	·	-21	·	·
CCCNC(=O)CCn1nc(-c2ccc(C)cc2)c2ccccc2c1=O	-8%	-18%	-21%[46.1 µM]	-65*!	-16%[0.00184 µM]	·
Cn1c(=O)c2sccc2n2c(CCCC(=O)Nc3ccc(F)c(F)c3)nnc12	·	·	-9%[46.1 µM]	-6	·	-5%[46.1 µM]
Cc1nc2c(C(=O)N3CCOCC3)cnn2c(C)c1Cc1cccc(Cl)c1	7.4µM*	·	·	-11	?	0%
O=C(Nc1ccc2cn[nH]c2c1)c1c(Cl)cccc1Cl	-26%	-18%	15%	-94*	3%	10%
O=C(O)C1(Nc2ccc(Br)cc2)CCCC1	·	22%	-13%	-13	·	-11%
CC(=O)Nc1cccc(-c2ccnc3c2CC(C)(C(=O)Nc2ccc(Cl)c(C(F)(F)F)c2)O3)c1 (stereo not drawn)	·	·	·	-35	·	·
Cc1ccc[n+](CC(=O)c2cc3ccccc3oc2=O)c1	0%	10%	12%	2	-11%	7%
CCC(NC(=S)NCc1ccc(F)cc1)c1ccccc1 (stereo not drawn)	?	?	·	-21	6.6µM*	·
CN(C)CCCN(C(=O)c1ccc([N+](=O)[O-])s1)c1nc2cc3c(cc2s1)OCCO3	13%	-27%	·	9	22%	·
O=S(=O)(O)c1nc2ccccc2n1Cc1ccccc1	?	5%	18%	-13	1%	?
O=C(Cn1nnc(-c2ccccc2)n1)N/N=C/c1ccco1	306%	13µM*	3%[46.1 µM]	-16	-19%	?
O=C(c1ccc(N2CCCC2=O)cc1)N1CCN(c2ccccc2F)CC1	-28%	11%	·	18	15%	·
CCOC(=O)C1=C(C)N(CCCC(=O)O)C(=O)NC1c1ccc([N+](=O)[O-])cc1 (stereo not drawn)	?	-14%[8.37 µM]	-1%	-5	-16%	-2%
NC(=S)N/N=C\c1c(OCc2ccccc2Cl)ccc2ccccc12	42%	7.9µM*	?	-97*	10µM*	?
SMILES	Pf growth 96h	HCV inhibitor	Lassa entry inh	HCMV inh	Pf growth 48h	Marburg entry inh
CCN(CC)S(=O)(=O)c1ccc(Cl)c(C(=O)Nc2nnc(C)s2)c1	0%	22µM*	?	1	-25%	-5%
O=C(Cn1nc(Cl)nc1Cl)c1ccccc1	-3%	7%	2%[46.1 µM]	16	-4%	22%[46.1 µM]
CC(=O)Nc1cccc(C(=O)/C=C/c2ccc(Br)cc2)c1	26%	?	?	-71*	?	15µM*
Cc1c(C(=O)Nc2ccc(-n3cnnn3)cc2)oc2ccccc12	-41%	4%	-20%	-65*	29%	17%
CN(C)CCN(C(=O)c1ccc(S(=O)(=O)N(C)c2ccccc2)cc1)c1nc2cc3c(cc2s1)OCCO3	97%	-10%	0%	57	82%	-8%
COc1ccc(NS(=O)(=O)c2c(C)cc(C)cc2C)cc1	4%	-20%	-19%	-30	-18%	?
Cc1ccc(-n2c(C)cc(C(=S)N3CCOCC3)c2C)cc1C	10µM*	?	?	-12	?	?
COCCCN1C(=O)C(CC(=O)NCc2cccs2)CC(C(=O)N2CCCCCC2)=C1C (stereo not drawn)	·	·	·	13	·	·
O=C1/C(=C\c2ccco2)SC(=S)N1Cc1ccccc1	?	?	-14%	-19	-5%	15%[46.1 µM]
Cc1csc(NC(=O)CSc2ncnc3c2cnn3-c2ccccc2Cl)n1	-2%	18µM*	?	·	0%	13µM*
COc1ccc(CN2CCc3ccc(NC(=O)c4ccncc4)cc3C2)c(F)c1	3%	?	24%	?	?	-17%
CCOC(=O)c1ccc(N2C(=O)c3[nH]nc(-c4ccc(OCC)cc4)c3C2c2ccc(OC)cc2OC)cc1 (stereo not drawn)	·	·	?	8	·	?
COc1ccc(-c2cc(=O)oc3cc4occ(C)c4cc23)cc1	0.83µM*	9%	0%	-39	?	-1%
CCCCC(O)(c1ccc(OC)cc1)C(CN1CCOCC1)c1ccccc1 (stereo not drawn)	24%	-21%	-20%[46.1 µM]	-38	·	?
O=C(Nc1ccc(N2CCOCC2)c(S(=O)(=O)Nc2ccccc2Cl)c1)c1ccc(F)cc1	·	10µM*	?	29	·	?
O=C(Nc1cc(-c2nc3cc(Cl)ccc3o2)ccc1Cl)c1cccc2ccccc12	·	·	8%[46.1 µM]	82	·	8%[46.1 µM]
CCOC(=O)N1CCN(S(=O)(=O)c2ccc(C(=O)NNc3nc4ccc(Cl)cc4s3)cc2)CC1	?	7.1µM*	?	·	0%	18µM*
O=C(CCc1nc(-c2ccc(Cl)cc2)no1)NC1CCCC1	29%	6%	·	13	14%	·
